Assay results from the supplement of paper PMC10681739.

Target: T1, ETS1 (UniProt P14921)
T1 sequence: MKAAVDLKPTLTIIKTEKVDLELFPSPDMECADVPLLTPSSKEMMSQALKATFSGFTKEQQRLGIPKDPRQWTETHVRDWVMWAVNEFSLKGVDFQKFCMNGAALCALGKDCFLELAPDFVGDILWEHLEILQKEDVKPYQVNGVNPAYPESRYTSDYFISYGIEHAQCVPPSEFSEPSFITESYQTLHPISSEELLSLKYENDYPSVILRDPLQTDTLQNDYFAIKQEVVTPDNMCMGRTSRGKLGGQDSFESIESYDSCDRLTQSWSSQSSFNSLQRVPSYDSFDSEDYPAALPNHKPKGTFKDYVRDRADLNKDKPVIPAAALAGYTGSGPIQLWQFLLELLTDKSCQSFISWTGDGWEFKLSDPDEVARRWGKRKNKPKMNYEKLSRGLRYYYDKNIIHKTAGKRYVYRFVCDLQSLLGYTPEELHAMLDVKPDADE
Experiment: ETS1 binding intensity (PBM fluorescence) in presence of RUNX1, normalised to ETS1-only experiment (arbitrary fluorescence units); higher = stronger binding
Conditions: ETS1 concentration 1 nM; RUNX1 concentration 25 nM
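Wherever RUNX1 binding intensity (PBM fluorescence) in presence of ETS1, normalised to RUNX1-only experiment is given: Full-length recombinant human ETS1 or RUNX1 bound to double-stranded 36-bp genomic probes on microarrays, detected by protein-specific primary antibody and Alexa488 secondary, spot fluorescence as median of four replicate spots.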

Row | Sequence | ETS1 binding intensity
1 | GCAAGGCAACAGGAAATTGTGGGGAAATTTTAAAAA | 6190
2 | ACACCCCAGGCAGGATGTGGTAGGGGTTGCCCCAGA | 5030
3 | TAGGCAGGCAGGATGTGCCTATAAGCCACATGAATG | 2240
4 | AGCGCGCCGCCGACCGGATGCGGGAACTGGGCTCGG | 19400
5 | CCGCTTCCTTAGAGGTTAAGTGGTGGTGGTTCAGTT | 391
6 | CACTCCCCGCATCCGGTCTGCGGCGCGCTCGGGGCC | 4710
7 | TCTGGAGAAGCAGGATGTGGTTTGCAAGAGGCTTGC | 16700
8 | CTAAGCAGAGGCCGGAAGCGGTGGTTTTTAGCGGCT | 20400
9 | CTCACCCCTGGAGGATGTGGGTTTCCAGGCTGACAG | 2130
10 | TGCCACCTGCTTCCTGCCTGTGTAGCCACAAGGGAC | 960
11 | GAAGCGATATTTCCTCCTGGGGTTGACCGCCCCGTG | 478
12 | GCCCCAGCGTTTCCTCTTACCCACAATGCCCCGCCC | 869
13 | TGCCTCCTCGTCACAGGATGTGGTCGCTGCACCCTG | 16000
14 | ACTTCACTTCCCAACCTCCCCTGTGGTTAGGTGTGG | 548
15 | GAGGAAGAGTCTTCCTGTAACCACTAGAGGGCGCTG | 663
16 | CATGGGACCCGGAAGTGTGTGGTAAAGCGCCGGGGC | 9470
17 | GCAGCTGCAAACAGGAAACCACAGCAGCGTAGCGGA | 8470
18 | GTGCTCCTCGCTTCCTCCGCGGTCTTCCGAGCGGTC | 365
19 | TGAGGAGAGCGAGGAAGTGGTTTTCTCTTCGCACAG | 1080
20 | GGGGGCGGAAGTTTCGGTGCATTGTGGGTTCTCCTG | 1980

Row | Sequence | ETS1 binding intensity
21 | GGGGCAGGAAGTGGAGGTTTGAAGTGGTTTAGAGTA | 2310
22 | AACTTCCTCCGCGCGGGGCCACTGCTACCACAAAGG | 588
23 | AGAAGCTGCACCCGGAAATGAAACCACCAGGACCTC | 9310
24 | TCTTCTTCCTCCCCCACCCCAAAAGCCACAGGTGAC | 441
25 | AAAACAACTCCAGGATGTGGTTTTACTCAGAATGTA | 7410
26 | ACAGATCCAAGGAAGCATATCCCGCAAGCAACTGTT | 589
27 | GTTGGGCTTTGAGGATGTGGGTTCTAGAAGTTTACA | 2120
28 | CAGGCCTTTCCTGCTATCGTTTGTGGTTTGAGCAGT | 1120
29 | TCCTGTAGTTTCCGGCTGAAGTGGTAAGGTTTTTGA | 852
30 | CCTGTACGGAAGCTACTCTGGTTTCATGTGGTTTCA | 654
31 | GCAAACAGCACATCCGGTGTGGTCGACGGGTCCTCC | 6160
32 | ACCTTCTGTTCCCTTCCTCAGACCGCAGGCGAGATG | 835
33 | CCCGCTACACAAGGCGGATGTGGTACCCTCACTTGT | 6380
34 | CTTCTTTCCAGAGGATGTGGCTTCAGCGGGAGAGCT | 1830
35 | CGTGTGGGAGGCCGGAAGTTGCGGCTTCATTACTCG | 51000
36 | CCACTGCCGGAAGGGGAACTGTGGGGGTGCGCGAGT | 963
37 | GAGCAAACGGAGGCAGGAAGTGGTTATGTAACTTCA | 12400
38 | TGGAGTGGAGGAAGTGGTGTTACCACAGCTCAGAGG | 2680
39 | GGCGCGGGCTGCTTCCGGTCTGCGGGCCTGAGGAGG | 5010
40 | GATACAGTGCTCAGGAAACCACATGAAACCAGAGTA | 948

Target: RUNX1 (UniProt Q01196)
Experiment: RUNX1 binding intensity (PBM fluorescence) in presence of ETS1, normalised to RUNX1-only experiment (arbitrary fluorescence units); higher = stronger binding
Conditions: RUNX1 concentration 2 nM; ETS1 concentration 25 nM
Procedure: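 Cooperative gcPBM on 36-bp genomic probes with neighbouring ETS1 and RUNX1 sites. Recombinant human RUNX1 (2 nM) was incubated alone or with ETS1 (25 nM) and detected with anti-RUNX1 antibody plus Alexa488 secondary. Values are medians over 4 replicate spots; the RUNX1+ETS1 data were normalised to the RUNX1-only data. The probes sit in constant array flanks that are not printed.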

RUNX1, sequence (Q01196 whole entry): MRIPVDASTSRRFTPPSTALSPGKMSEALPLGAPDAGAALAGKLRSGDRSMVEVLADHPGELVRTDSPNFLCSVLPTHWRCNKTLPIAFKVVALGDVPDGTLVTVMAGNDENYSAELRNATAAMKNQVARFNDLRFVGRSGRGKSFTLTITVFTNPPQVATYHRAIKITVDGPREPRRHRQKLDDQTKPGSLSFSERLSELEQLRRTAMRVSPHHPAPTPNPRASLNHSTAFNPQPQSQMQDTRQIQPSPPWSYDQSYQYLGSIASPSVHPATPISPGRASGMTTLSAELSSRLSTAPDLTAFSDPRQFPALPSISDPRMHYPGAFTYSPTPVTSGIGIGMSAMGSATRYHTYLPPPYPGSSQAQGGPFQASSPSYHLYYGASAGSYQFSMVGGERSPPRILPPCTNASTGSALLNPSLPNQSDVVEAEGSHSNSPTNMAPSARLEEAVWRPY

Row | Sequence | RUNX1 binding intensity
41 | GCAAGGCAACAGGAAATTGTGGGGAAATTTTAAAAA | 1070
42 | ACACCCCAGGCAGGATGTGGTAGGGGTTGCCCCAGA | 2080
43 | TAGGCAGGCAGGATGTGCCTATAAGCCACATGAATG | 962
44 | AGCGCGCCGCCGACCGGATGCGGGAACTGGGCTCGG | 1550
45 | CCGCTTCCTTAGAGGTTAAGTGGTGGTGGTTCAGTT | 1230
46 | CACTCCCCGCATCCGGTCTGCGGCGCGCTCGGGGCC | 29400
47 | TCTGGAGAAGCAGGATGTGGTTTGCAAGAGGCTTGC | 4750
48 | CTAAGCAGAGGCCGGAAGCGGTGGTTTTTAGCGGCT | 2090
49 | CTCACCCCTGGAGGATGTGGGTTTCCAGGCTGACAG | 1190
50 | TGCCACCTGCTTCCTGCCTGTGTAGCCACAAGGGAC | 1600
51 | GAAGCGATATTTCCTCCTGGGGTTGACCGCCCCGTG | 1090
52 | GCCCCAGCGTTTCCTCTTACCCACAATGCCCCGCCC | 2330
53 | TGCCTCCTCGTCACAGGATGTGGTCGCTGCACCCTG | 1700
54 | ACTTCACTTCCCAACCTCCCCTGTGGTTAGGTGTGG | 1220
55 | GAGGAAGAGTCTTCCTGTAACCACTAGAGGGCGCTG | 960
56 | CATGGGACCCGGAAGTGTGTGGTAAAGCGCCGGGGC | 2350
57 | GCAGCTGCAAACAGGAAACCACAGCAGCGTAGCGGA | 1710
58 | GTGCTCCTCGCTTCCTCCGCGGTCTTCCGAGCGGTC | 1370
59 | TGAGGAGAGCGAGGAAGTGGTTTTCTCTTCGCACAG | 948
60 | GGGGGCGGAAGTTTCGGTGCATTGTGGGTTCTCCTG | 1140

Row | Sequence | RUNX1 binding intensity
61 | GGGGCAGGAAGTGGAGGTTTGAAGTGGTTTAGAGTA | 1350
62 | AACTTCCTCCGCGCGGGGCCACTGCTACCACAAAGG | 2540
63 | AGAAGCTGCACCCGGAAATGAAACCACCAGGACCTC | 1380
64 | TCTTCTTCCTCCCCCACCCCAAAAGCCACAGGTGAC | 1410
65 | AAAACAACTCCAGGATGTGGTTTTACTCAGAATGTA | 2710
66 | ACAGATCCAAGGAAGCATATCCCGCAAGCAACTGTT | 875
67 | GTTGGGCTTTGAGGATGTGGGTTCTAGAAGTTTACA | 1050
68 | CAGGCCTTTCCTGCTATCGTTTGTGGTTTGAGCAGT | 3830
69 | TCCTGTAGTTTCCGGCTGAAGTGGTAAGGTTTTTGA | 1750
70 | CCTGTACGGAAGCTACTCTGGTTTCATGTGGTTTCA | 1030
71 | GCAAACAGCACATCCGGTGTGGTCGACGGGTCCTCC | 1830
72 | ACCTTCTGTTCCCTTCCTCAGACCGCAGGCGAGATG | 2230
73 | CCCGCTACACAAGGCGGATGTGGTACCCTCACTTGT | 1530
74 | CTTCTTTCCAGAGGATGTGGCTTCAGCGGGAGAGCT | 1030
75 | CGTGTGGGAGGCCGGAAGTTGCGGCTTCATTACTCG | 2710
76 | CCACTGCCGGAAGGGGAACTGTGGGGGTGCGCGAGT | 1040
77 | GAGCAAACGGAGGCAGGAAGTGGTTATGTAACTTCA | 2170
78 | TGGAGTGGAGGAAGTGGTGTTACCACAGCTCAGAGG | 1230
79 | GGCGCGGGCTGCTTCCGGTCTGCGGGCCTGAGGAGG | 1770
80 | GATACAGTGCTCAGGAAACCACATGAAACCAGAGTA | 972
